Screens (PubChem BioAssay)
Shown are actives, neighbours in structure and some others; about 7.4% of the full set was active somewhere.
Rab9 prom act: activators of Rab9 promoter; Huh7 Rab9 promoter-luciferase reporter, luminescence, 24 h; Potency, µM (series often up to 9.22 µM), usual class: activators; actives 2.8% (n = 320,000); further: nearly all actives have a fitted effect of over 60% in size
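Luminescence read-out: Huh7 cells stably expressing Rab9-luciferase, treated 24 h with compound at 37 °C, then lysed with luciferase reagent for 10 min at ambient before reading.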
SMN2 splice enh: enhancers of SMN2 splice variant expression. HEK293 SMN2-luciferase splicing reporter, luminescence, 30-36 h. Potency, µM (highest dose often 46.1 µM), most hits filed as activators. actives 2.8% (n = 210,000). AID 1458; further: nearly all actives have a fitted effect of over 55% in size
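qHTS luciferase splicing reporter: luminescence rises when SMN2 exon 7 is included in transfected HEK293 cells. Compound exposure lasted 30-36 h at 37C, with 4.5 mM final sodium butyrate as control, followed by a ONE-Glo read.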
NPC1 promoter act: NPC1 promoter activation | Huh7 NPC1 promoter luciferase reporter, 24 h | actives 2.4% (n = 320,000) | AID 485313 | Potency, µM (titrated, usually from 9.22 µM), hits mostly activators; further: nearly all actives have a fitted effect of over 60% in size
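NPC1 promoter–luciferase Huh7 cells; 24 h compound; luminescence.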
Luc counter: blocks Kinase-Glo luciferase, a counter-screen artifact; Kinase-Glo luciferase, ATP luminescence, 8 min; Potency, µM (series often up to 38.3 µM), actives largely listed as inhibitors; actives 0.28% (n = 200,000); AID 1379; further: nearly all actives have a fitted effect of over 60% in size
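Recombinant Kinase-Glo luciferase, 10 uM ATP (linear range), luciferin; imidazole pH 7.2 / KCl / MgCl2 / Tween / BSA buffer; 8 min RT; luminescence.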
ELG1 genotox: inducers of genotoxicity in HEK293T ELG1-luciferase cells; actives 1.3% (n = 330,000); Potency, µM (highest dose often 46 µM), actives largely listed as activators; HEK293T ELG1-luciferase reporter, luminescence, 16 h; further: nearly all actives have a fitted effect of over 60% in size
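16 hr compound incubation (37 °C, 5% CO2) of HEK293T cells carrying luciferase-tagged ELG1; luciferase then measured by ONE-Glo luminescence after 30 min at RT.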
FLuc counter: firefly luciferase modulation, counter-screen for miR-21 project. AID 588342. Potency, µM (doses to about 57.5 µM), most hits filed as inhibitors. actives 6.9% (n = 360,000). purified FLuc, Km substrates, luminescence inhibition. P08659; further: nearly all actives have a fitted effect of over 55% in size
Target sequence (P08659 whole entry, looked up): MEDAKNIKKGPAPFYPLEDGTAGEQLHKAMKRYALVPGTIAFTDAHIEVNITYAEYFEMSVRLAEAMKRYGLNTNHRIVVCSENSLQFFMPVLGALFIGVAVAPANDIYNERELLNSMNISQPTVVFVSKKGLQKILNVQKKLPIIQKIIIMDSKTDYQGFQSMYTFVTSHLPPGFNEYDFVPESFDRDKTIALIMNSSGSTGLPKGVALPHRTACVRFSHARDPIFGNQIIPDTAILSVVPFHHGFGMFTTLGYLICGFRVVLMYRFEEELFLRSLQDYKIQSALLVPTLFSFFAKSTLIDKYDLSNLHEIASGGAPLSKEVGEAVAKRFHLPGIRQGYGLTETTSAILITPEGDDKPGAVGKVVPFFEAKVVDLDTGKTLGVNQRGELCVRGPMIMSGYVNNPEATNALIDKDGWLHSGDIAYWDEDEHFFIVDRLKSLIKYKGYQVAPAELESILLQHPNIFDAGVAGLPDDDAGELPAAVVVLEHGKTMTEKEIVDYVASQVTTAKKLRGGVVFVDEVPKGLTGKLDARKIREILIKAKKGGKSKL
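Purified P. pyralis luciferase, 10 nM final, with Km-level 10 uM D-luciferin and 10 uM ATP in 50 mM Tris acetate pH 7.5, 10 mM Mg acetate, 0.01% Tween-20, 0.05% BSA; 6-point qHTS titration about 60 µM downward; luminescence read.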
Hits are given with their value; - = inactive; ? = inconclusive; . = no result given; [ ] = remark or other dose. The call rests on the fitted dose curve; in most records, active means well fitted curve in the direction sought with a large enough effect; inconclusive means small, poorly fitted or top-dose-only effect, or another doubt; inactive means no such curve, though single readings can be large; an effect the other way counts as inactive or inconclusive.

SMILES	Rab9 prom act	SMN2 splice enh	NPC1 promoter act	Luc counter	ELG1 genotox	FLuc counter
Cc1ccc(OCCOc2cccc(C=C3C(=O)NC(=O)NC3=O)c2)cc1	0.316µM	.	0.316µM	.	-	8.49µM
CC(=O)c1ccc(NC(=O)c2cc(CC(C)C)on2)cc1	-	-	-	-	18.4µM	?
Cc1ccc(C2(c3ccc(C)c(O)c3C)CCN(C)CC2)c(C)c1O	.	-[9.22 µM]	.	-[7.66 µM]	.	.
NC(N)=N/N=C/c1cn(-c2ccccc2)nc1-c1cccs1	-	-	-	-	-	4.26µM
O=P(Nc1cccnc1)(Oc1ccccc1)Oc1ccccc1	-	3.98µM	-	-	-	-
CCN(CC)c1ccc(/C=C2/C(=O)NC(=O)N(CC3CCCO3)C2=O)cc1 (stereo not drawn)	-	-	-	-	-	16.9µM
Cc1ccc(N2C(=O)NC(=O)/C(=C\c3ccc(N4CCOCC4)cc3)C2=O)cc1	-	-	-	-	-	-
CC(=O)N1CCN(c2ccc(OCC3CO[C@@](Cn4ccnc4)(c4ccc(Cl)cc4Cl)O3)cc2)CC1 (stereo partly drawn)	.	-	.	-	.	.
CCN(CC)C(=O)c1ccc(NC(=O)c2c(C)noc2C)cc1	-	.	-	.	-	-
Cc1ccc(-c2nn(Cc3ccccc3)cc2C=O)cc1C	-	-	-	-	-	26.9µM
O=C1NC(=O)N(c2ccc3c(c2)OCO3)C(=O)/C1=C\c1ccsc1	-	.	-	.	-	24µM
N=C1/C(=C\c2ccc(OC(=O)c3ccccc3Cl)cc2)C(=O)N=C2SC(N3CCOCC3)=NN12	-	.	-	.	-	23.9µM
CC1=NN(c2ccccc2)C(=O)C1/C=C1\C(=O)NC(=O)N(c2cc(C)cc(C)c2)C1=O (stereo not drawn)	-	-	-	-	-	9.53µM
C=CCc1ccc(OC(=O)NC2CCCCC2)c(OC)c1	3.55µM	.	?	.	?	10.7µM
O=C(O)/C=C\C(=O)Nc1ccc(Oc2ccc(Br)cc2)cc1	-	-	-	-	-	19µM
CC(=O)C1=C(O)[C@@H]2[C@@H]3c4c[nH]c5cccc(c45)C[C@@H]3C(C)(C)N2C1=O	.	.	.	-	.	.
CC1=NN(c2ccccc2)C(=O)C1/C=C1/C(=O)NC(=O)N(c2cc(C)cc(C)c2)C1=O (stereo not drawn)	-	-	-	-	-	16.9µM
CN1CCN(C(=O)COc2ccc3ccccc3c2)CC1	-	.	-	.	-	-
CCN1CCN(c2nc3ccccc3s2)CC1	2µM	11µM	2.2µM	-	?	11µM
Cc1ccc(N2C(=O)NC(=O)/C(=C\c3ccc([N+](=O)[O-])o3)C2=O)cc1	-	-	-	-	-	27µM
Cc1cccc(N2C(=O)NC(=O)/C(=C/c3ccc(-c4ccc(C(=O)O)c(Cl)c4)o3)C2=O)c1	-	-	-	-	-	6µM
CCCCCCOc1ccc(CN2CCN(C)CC2)cc1	?	-	?	-	5.8µM	6.75µM
Cn1c(=O)c2[nH]cnc2n(C)c1=O.[CH2-][C@H](Cc1cccc2cc(C(=O)O)c(=O)oc12)OC.[Hg].[OH-]	.	-[9.22 µM]	.	-[7.66 µM]	.	.
C=C(C)C#N	.	-	.	.	.	.
N[C@H](Cc1c[nH]c2ccccc12)P(=O)(O)O	.	-[9.22 µM]	.	-[7.66 µM]	.	.
SMILES	Rab9 prom act	SMN2 splice enh	NPC1 promoter act	Luc counter	ELG1 genotox	FLuc counter
OC[P+](CO)(CO)CO	.	-	.	.	.	.
CN(C)C(=O)Oc1ccc(OCc2nc3ccccc3[nH]2)cc1	0.447µM	7.08µM	?	11.2µM	?	1.51µM
CC1CCN(C(=O)COC(=O)c2cn(C)c3ccccc23)CC1	-	.	-	.	-	23.9µM
COc1cc2c3cc1Oc1c(O)c(OC)cc4c1[C@@H](Cc1ccc(cc1)Oc1cc(ccc1O)C[C@H]3N(C)CC2)N(C)CC4	.	-[9.22 µM]	.	-[7.66 µM]	.	.
COc1ccc(-n2nc(C(=O)NCC(=O)N3CCC4(CC3)OCCO4)c3ccccc3c2=O)cc1	?	.	?	.	?	1.07µM
CN(C)C(=O)Oc1ccc(OC(=O)N(C)C)cc1	?	-	-	-	-	-
O=c1cc(-c2ccc(O)c(O)c2)oc2cc(O)cc(O)c12	-	8.91µM	-	-	?	23.9µM
C=CCn1c(O)c(C(C)=Nc2ccc(N(C)C)cc2)c(=O)[nH]c1=O	-	?	-	-	?	-
CCNC(=O)O/N=C(\C)c1sc(-c2ccc(Cl)cc2)nc1C	3.5µM	-	1.4µM	?	?	2.7µM
C#CCN1C(=O)S/C(=C\c2ccc(N3CCOCC3)cc2C)C1=O	2.82µM	-	?	-	?	2.39µM
O=S(=O)(O)F	.	-	.	.	.	.
CCOc1ccc(NC(=O)c2c(C)nn(Cc3ccccc3)c2Cl)cc1	-	.	-	.	?	-
CCCC(c1nnnn1Cc1cccs1)N1CCN(c2nc3ccccc3s2)CC1 (stereo not drawn)	-	-	-	-	-	-
CC(=O)[C@@H]1CC[C@H]2[C@@H]3CC[C@@H]4CC(=O)CC[C@]4(C)[C@H]3CC[C@]12C	.	-	.	.	.	.
C[N+](C)(C)CC#CCOC(=O)Nc1cccc(Cl)c1	-	-	-	-	.	.
CCN(CC)S(=O)(=O)c1ccc(NN=C(C#N)C#N)cc1	-	.	-	-	-	?
C/C(=N\OC(=O)NC(C)C)c1sc(-c2ccccc2)nc1C	?	-	4µM	-	-	?
O=S(=O)(Cl)c1ccccc1	.	-	.	.	.	.
Clc1cccc(C(Cl)(Cl)Cl)n1	.	-	.	.	.	.
Cc1ccc(/C=C2\C(=O)NC(=S)N(c3ccc(F)cc3)C2=O)o1	-	.	-	.	-	?
C[C@H](N)C(=O)N[C@@H](C)C(=O)N[C@@H](Cc1ccccc1)C(=O)CCl	.	-	.	.	.	.
O=C1NC(=O)C(=Cc2ccc(Oc3ccc([N+](=O)[O-])cc3)cc2)C(=O)N1	-	-	-	-	-	-
Cc1cc(C(=O)N=Nc2c(O)n(C)c3ccccc23)c(C)o1	3.55µM	7.08µM	2.51µM	?	7.31µM	2.69µM
O=C1NC(=S)N(c2ccccc2)C(=O)/C1=C/c1ccco1	-	.	-	.	-	19µM
CN(C)C(=O)Oc1ccc(-c2cn3cc(Cl)ccc3n2)cc1	0.398µM	8.91µM	0.708µM	14.1µM	?	0.953µM
SMILES	Rab9 prom act	SMN2 splice enh	NPC1 promoter act	Luc counter	ELG1 genotox	FLuc counter
COc1ccccc1N=Nc1ccc(N)c(C)c1	-[1.84 µM]	.	-	.	?	15.1µM
CCOc1cccc(N2C(=O)/C(=C/c3ccco3)C(=O)NC2=S)c1	-	.	-	.	-	21µM
CCNCC(O)c1cccc(O)c1 (stereo not drawn)	-	.	-	.	-	-
CN(C)C(=O)Oc1ccc(-c2cn3cc(C(F)(F)F)ccc3n2)cc1	-	?	?	-	-	3.01µM
COc1ccc(CNCC(=O)N2CCC3(CC2)OCCO3)cc1	-	-	-	-	-	-
COc1ccc(-n2nc(C(=O)NCC(=O)N3CCC4(CC3)OCCO4)c3ccccc3c2=O)c(OC)c1	?	.	?	.	?	1.07µM
CN1C(=O)C(=Cc2ccc(N3CCCCC3)o2)C(=O)N(C)C1=S	-	-	-	-	-	?
C[C@]12CC[C@@H](O)CC1CCC1C2CC[C@]2(C)C(=O)CC[C@@H]12 (stereo partly drawn)	.	-	.	-	.	.
